IMPase Li inh: qHTS Assay for Identifying the Cell-Membrane Permeable IMPase Inhibitors: Potentiation with Lithium; CHO-M1 cells, IP1 TR-FRET (IP-One), carbachol + lithium; Potency, µM (series often up to 59.4 µM), inactives show at the highest dose activity, negative = IMPase inhibition, actives largely listed as inhibitors; hit rate 0.35% among 210,000; AID 1457, 2008;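 further: IP1 builds up when IMPase is blocked and the TR-FRET signal falls; potency means the concentration at half of the fitted maximal effect; plate controls were basal vehicle for no effect and high inhibitor control for full effect; nearly all actives have a fitted effect of over 50% in size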
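Concentration–response in CHO-M1 cells, lithium-potentiated; 30 min at 37C. IP1 detected by competitive TR-FRET after 10 min lysis at RT. Hill-fitted AC50.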
TRPV1 ag: HTS Assay for Compounds that Act as Agonists of the Vanilloid Receptor 1. AID 540275, 2011. TRPV1-expressing cells, Fluo-8 calcium influx, agonist mode. Transient receptor potential cation channel subfamily V member 1 (Homo sapiens), Q8NER1. activation, % at 8.33 µM. hit rate 0.19% among 320,000; in the data active means activation above about 80%; inconclusive means between about 30% and that limit; further: 0% is about no effect
Target sequence (Q8NER1 whole entry, looked up): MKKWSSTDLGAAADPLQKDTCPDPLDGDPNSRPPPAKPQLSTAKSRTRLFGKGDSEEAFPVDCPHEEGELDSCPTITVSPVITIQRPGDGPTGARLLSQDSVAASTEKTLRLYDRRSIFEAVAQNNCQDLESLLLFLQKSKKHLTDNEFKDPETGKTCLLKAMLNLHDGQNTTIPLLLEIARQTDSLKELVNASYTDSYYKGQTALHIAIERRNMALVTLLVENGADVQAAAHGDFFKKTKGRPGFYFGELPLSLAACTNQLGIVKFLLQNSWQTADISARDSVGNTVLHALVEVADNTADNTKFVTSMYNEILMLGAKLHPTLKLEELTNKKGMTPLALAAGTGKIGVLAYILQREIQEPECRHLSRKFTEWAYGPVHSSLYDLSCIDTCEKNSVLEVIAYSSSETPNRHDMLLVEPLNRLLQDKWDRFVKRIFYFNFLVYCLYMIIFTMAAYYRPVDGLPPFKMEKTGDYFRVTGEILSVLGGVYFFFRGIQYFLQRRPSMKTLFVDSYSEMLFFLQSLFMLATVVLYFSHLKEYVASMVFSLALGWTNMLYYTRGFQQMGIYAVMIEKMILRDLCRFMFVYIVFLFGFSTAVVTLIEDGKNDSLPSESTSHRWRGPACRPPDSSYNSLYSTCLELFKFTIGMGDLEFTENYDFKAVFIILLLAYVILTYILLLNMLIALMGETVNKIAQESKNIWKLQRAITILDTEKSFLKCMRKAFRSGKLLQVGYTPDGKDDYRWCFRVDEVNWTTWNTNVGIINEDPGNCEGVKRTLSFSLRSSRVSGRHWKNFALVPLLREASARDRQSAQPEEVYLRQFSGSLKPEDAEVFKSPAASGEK
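Cells expressing TRPV1 were dye-loaded with Fluo-8 and read kinetically: 10 s baseline, 3 min after compound (agonist portion), then 2 min after EC20 capsaicin (allosteric enhancer portion). Calcium-bound dye fluorescence at 480/520 nm.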
AT treatment: qHTS Assay for Identifying a Potential Treatment of Ataxia-Telangiectasia. F2112 A-T fibroblasts, KAP-1 phosphorylation AlphaLISA; neocarzinostatin DNA damage 30 min before lysis. Potency, µM (top dose mostly 57.5 µM), for inactives: at the top dose activation, usual class: activators. hit rate 0.19% among 320,000; further: potency means the concentration at half of the fitted maximal effect; % of control where 0% means no effect; nearly all actives have a fitted effect of over 45% in size
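hTERT-immortalized A-T patient fibroblasts (F2112), 500 cells/well in OPTI-MEM, 1% FBS, got compounds for 60 min, then NCS for 30 min at 37C. Lysates were then assayed for phospho-KAP-1 by AlphaLISA (anti-pKAP1 donor, anti-KAP1 acceptor beads), 6 hr at 25C.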
TRPV1 PAM: HTS Assay for Compounds that Act as Potentiators of the Vanilloid Receptor 1; Transient receptor potential cation channel subfamily V member 1 (Homo sapiens), Q8NER1; TRPV1-expressing cells, Fluo-8 calcium influx, capsaicin EC20 potentiation; potentiation, % at 8.33 µM; hit rate 0.02% among 320,000; in the data active means potentiation above about 80%; inconclusive means between about 30% and that limit; further: 0% is about no effect
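TRPV1-expressing cells were cultured overnight at 35.5C and loaded with Fluo-8 calcium dye for 40 to 90 min at room temperature. After a 10 s baseline, compound was added and calcium influx was read kinetically for 3 min (ex 480/em 520 nm).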
* hit, by the source's call; u = inconclusive; x = no result given; ! = not confirmed by another sample; [ ] = dose if it differs, or a comment. A selection: hits, their analogues and other compounds. The true share with any hit is near 0.55%. Unless noted, the call rests on the fitted dose curve; in most records, active means well fitted curve in the direction sought with a large enough effect; inconclusive means small, poorly fitted or top-dose-only effect, or another doubt; inactive means no such curve, though single readings can be large; an effect the other way counts as inactive or inconclusive.

SMILES	IMPase Li inh	TRPV1 ag	AT treatment	TRPV1 PAM
O=C(N/N=C1\C(=O)c2cccc3cccc1c23)c1ccc(O)cc1	29%	2	-3%	10
Nc1ccc(-c2nnc(-c3ccc(N)cc3)o2)cc1	x	4	23%	-2
Cn1cc(Cl)c(-c2n[nH]c(=S)n2-c2ccccc2)n1	11µM*	-3	-5%	0
CCOC(=O)N1CCN(C(=O)c2cc3c(s2)-c2c(C)cccc2OC3)CC1	x	u	11%	-4
COc1ccc(/C=N/Nc2nc(=O)[nH]nc2C)cc1OC	x	-1	7.1µM*	-23
COc1cc(NC(=O)c2cc3c(=O)n(C)c4ccccc4c3n2C)cc(OC)c1OC	3.5µM*	2	-4%	-24
COC(=O)c1cnn(-c2ccc(C(=O)Nc3cccc(C(C)=O)c3)cc2)c1N	x	26	28µM*	-28
COC(CNC(=O)CCc1c(C)nc2c(c(C)nn2-c2ccc(C)cc2)c1C)OC	x	82*	5%	-21
CCOC(=O)[C@H]1[C@H]2COc3ccc(C)cc3[C@@H]2N2C(=O)c3ccc(F)cc3NC(=O)[C@@]12C	x	85*	-2%	20
Cc1ccc(Nc2nc(N)c([N+](=O)[O-])c(N3CCC(C)CC3)n2)cc1C	9%	3	32µM*	-4
Cc1cc(C(=O)OCC(=O)c2ccc(Br)s2)c(C)o1	-18%[38.3 µM]	16	4%	-9
CNC(=O)C(Sc1nc(C)nc2c1oc1ccccc12)C(C)=O (centres undefined)	4.5µM*	-1	13%	-19
COCCN(C(=S)Nc1cccc(C)c1C)C(C)c1ccco1 (centres undefined)	12%	13	2%	-25
O=C(Nc1ccc(Br)cn1)c1ccc(Br)s1	x	u	6%	11
CCOc1ccc2nc(SCC(=O)N3CCCCCC3)c(C#N)cc2c1	0%[38.3 µM]	u	2%	-8
CCCCOc1ccc(-c2c(C(=O)Nc3ccccc3)c(C)[nH]c(=S)c2C#N)cc1	8.9µM*	0	-3%	6
CC1CC(C)CN(C(=O)COC(=O)c2c[nH]c3ccccc23)C1 (centres undefined)	x	u	10µM*	-18
O=C(O)/C=C\C(=O)Nc1ncn[nH]1	-3%	x	x	x
Cc1nc(SCC(=O)NCCc2ccccc2)c2oc3ccccc3c2n1	6.3µM*	-2	-1%	2
COc1ccc(-c2nnc3sc(CN4C(=O)c5ccccc5C4=O)nn23)cc1	u	-3	-3%	0
CCN(CC)c1ccc2cc(S(=O)(=O)c3ccc(Cl)cc3)c(=O)oc2c1	12%	u	25µM*	-21
CC(C)(C)c1ccc(NC(=O)N2CCCN(c3ccc([N+](=O)[O-])cn3)CC2)cc1	x	92*	-6%	-16
NS(=O)(=O)c1cc2c(cc1Cl)=NC(CCC(=O)O)=NS=2(=O)O	-5%	x	x	x
COCCCn1c(=O)c2sccc2n(Cc2cccc(F)c2)c1=O	x	4	3%	-10
Cc1nnc(SCC(=O)NC(=O)Nc2ccc3c(c2)OCCO3)n1N	x	1	0.71µM*	1
SMILES	IMPase Li inh	TRPV1 ag	AT treatment	TRPV1 PAM
CC(OC(=O)CC1CCCCC1)C(=O)Nc1ccc(F)cc1 (centres undefined)	x	83*	-1%	-15
CC1CCN(C(=O)CCCOc2ccc(Cl)cc2)CC1	21%	80*	1%	-11
Cc1cc(N2C(=O)C(O)=C(C(=O)c3cccs3)C2c2ccccc2)no1 (centres undefined)	14µM*	0	0%	2
O=C(Nc1nc2nccc(-c3ccccc3)n2n1)c1ccc(F)cc1	10µM*	-6	5%	1
CC(NC(=O)COC(=O)/C=C/c1ccc(Cl)cc1)c1ccccc1 (centres undefined)	1%	10	3.2µM*	-6
Cn1c(=N)n(CC(=O)c2ccc(Cl)c(Cl)c2)c2ccccc21	x	22	28µM*	2
NS(=O)(=O)c1cccc(NC(=O)/C=C/c2cccs2)c1	3%	94*	0%	-7
Nc1nccc(Nc2ccc(S(N)(=O)=O)cc2)n1	0%	x	x	x
Cc1cc(C2(c3cc(C)c(O)cc3C)OS(=O)(=O)c3ccccc32)c(C)cc1O	58%	x	x	x

Screening data: PubChem, National Center for Advancing Translational Sciences (NCATS)
